Experimental findings from PubChem BioAssay (Tox21) are described below.

Where “and” joins values, the source holds several entries; their conditions need not be identical. Equal entries are not always repeated. Values without a mark were called inactive. Inconclusive results are not listed. Calls of active or inactive are those of the source. Unless noted, calls follow the shape of the dose curve; as a rule, active = well fitted curve in the direction sought with a large enough effect in the repeat runs; inconclusive = weak or mixed curves; inactive = no such curve, though single readings can be large; an effect the other way counts as inactive or inconclusive.

For experiment [1], the target named is Thyrotropin receptor (Homo sapiens) (UniProt P16473). The experiment in a line: qHTS assay to identify small molecule agonists of the thyroid stimulating hormone receptor (TSHR) signaling pathway (AID 1224843; calls by dose curve; also: nearly all actives have a fitted effect of over 45% in size). In short, it runs like this:
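A cell-based cAMP HTRF format was run in TSHR-transfected HEK293 cells, 800 per well. Treatment: 30 min, room temperature. Detection: 1 h with labelled cAMP and anti-cAMP cryptate. Concentration-response over 15 points, three replicates.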

A short description of experiment [2]: qHTS assay to identify small molecule agonists of the hypoxia (HIF-1) signaling pathway - cell viability counter screen (AID 1224844; calls by dose curve; also: nearly all actives have a fitted effect of over 50% in size; also: potency is read from the fitted curve at half-maximal effect). In short, it runs like this:
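In this counter screen, HRE-bla ME-180 cell viability after 17 hrs of compound exposure at 37C was read by CellTiter-Glo luminescence, multiplexed with the beta-lactamase reporter measurement.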

Experiment [3] is described as follows: qHTS assay to identify small molecule agonists of the hypoxia (HIF-1) signaling pathway (AID 1224846; active = well fitted activation curve with a large enough effect in the signal ratio in the repeat runs, not every such curve was filed as active; the % refers to the signal ratio). In short, it runs like this: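 ME-180 HRE-bla reporter cells; compounds in DMSO, 17 h at 37C; read-out beta-lactamase via CCF4-AM FRET.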
Experiment [4] can be described thus: qHTS assay to identify small molecule agonists of H2AX - cell viability counter screen (AID 1224847; calls by dose curve; also: top concentration of the series differs between compounds; nearly all actives have a fitted effect of over 30% in size). In short, it runs like this:
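Quantitative HTS viability measurement: CHO-K1 wild-type cells in serum (10% FBS) medium, short 3 hr drug exposure at 37C with 0.76% DMSO, CellTiter-Glo luminescent detection.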

A short description of experiment [5]: qHTS assay to identify small molecule antagonists of the estrogen related receptor (ERR) signaling pathway from Tox21 library (AID 1224848). Also: nearly all actives have a fitted effect of over 50% in size. Also: potency is read from the fitted curve at half-maximal effect. In short, it runs like this: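 ERR cell line, 2,000 cells/well. 6 h settle, then compound (DMSO) added; 18 h at 37 C; ONE-Glo luminescence after 30 min RT.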
A short description of experiment [6]: qHTS assay to identify small molecule agonists of the estrogen related receptor (ERR) signaling pathway from Tox21 library (AID 1224849; calls by dose curve; also: nearly all actives have a fitted effect of over 15% in size). Conditions: ERR reporter cell line, ONE-Glo luciferase, 18 h. In short, it runs like this:
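Luciferase activity in ERR pathway reporter cells served as the agonist readout; exposure lasted 18 h at 37 C, with ONE-Glo detection after 30 min at room temperature.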

Experiment [7] can be described thus: qHTS RealTime-Glo MT Cell Viability Assay in HepG2 cells - 24 hour (AID 1224867). Also: nearly all actives have a fitted effect of over 50% in size. In short, it runs like this:
(§1)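 Luminescence read-out: viable HepG2 cells reduce a prosubstrate to a NanoLuc substrate, giving a signal proportional to live cell number. Reads taken at 0, 8, 16, 24, 32 and 40 h of compound exposure at 37 C.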

Experiment [8] can be described thus: qHTS RealTime-Glo MT Cell Viability Assay in HEK293 cells - 32 hour (AID 1224868). Also: top concentration of the series differs between compounds; nearly all actives have a fitted effect of over 50% in size. In short, it runs like this:
(§2)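 Nonlytic real-time viability readout: viable cells convert prosubstrate to NanoLuc substrate, giving luminescence proportional to live cell number. HEK293, 600 cells/well, compound added after 5 h, continuous culture at 37 C.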

Experiment [9] is described as follows: A CellTox Green Cytotoxicity Assay to monitor cytotoxicity in HEK293 cells - 0 hour (AID 1224869). Also: nearly all actives have a fitted effect of over 50% in size. In short, it runs like this: (§3)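 Real-time, in one plate: 600 HEK293 cells/well with dead-cell DNA dye, pinned compound after 5 h, 37 C incubation over 40 h; viable cells give no appreciable fluorescence.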
The nature of experiment [10]: qHTS RealTime-Glo MT Cell Viability Assay in HepG2 cells - 40 hour (AID 1224870). Also: nearly all actives have a fitted effect of over 50% in size. In short, it runs like this:
(§4)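 Real-time viability: cells seeded at 600 per well together with NanoLuc and cell-permeant prosubstrate, compounds added after 5 h incubation. Luminescence tracked at 0, 8, 16, 24, 32 and 40 h of exposure.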

A short description of experiment [11]: qHTS RealTime-Glo MT Cell Viability Assay in HEK293 cells - 16 hour (AID 1224872). In short, it runs like this: as §2
Experiment [12] in a line: qHTS RealTime-Glo MT Cell Viability Assay in HEK293 cells - 40 hour (AID 1224874). Also: nearly all actives have a fitted effect of over 50% in size. To be noted: RealTime-Glo luminescence; max response: hits give low values. In short, it runs like this:
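Kinetic, non-lysing viability readout. Seed HEK293 (600/well) with reagent, incubate 5 h at 37 C/5% CO2, pin 23 nL compound in DMSO, incubate at 37 C, read luminescence at 0, 8, 16, 24, 32, 40 h.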

A short description of experiment [13]: A CellTox Green Cytotoxicity Assay to monitor cytotoxicity in HEK293 cells - 24 hour (AID 1224875). Also: nearly all actives have a fitted effect of over 45% in size. In short, it runs like this:
as §3

Experiment [14] in a line: A CellTox Green Cytotoxicity Assay to monitor cytotoxicity in HepG2 cells - 16 hour (AID 1224876). Also: nearly all actives have a fitted effect of over 45% in size. In short, it runs like this:
(§5)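 Cytotoxicity was tracked as dead-cell DNA fluorescence in HepG2 cells treated with test compounds at 37 C; each time-point value comes from one kinetic series spanning 0, 8, 16, 24, 32 and 40 h.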

A short description of experiment [15]: qHTS RealTime-Glo MT Cell Viability Assay in HepG2 cells - 32 hour (AID 1224877). Also: nearly all actives have a fitted effect of over 55% in size. In short, it runs like this:
as §1

Experiment [16] can be described thus: A CellTox Green Cytotoxicity Assay to monitor cytotoxicity in HepG2 cells - 24 hour (AID 1224878). Also: nearly all actives have a fitted effect of over 45% in size. In short, it runs like this:
as §5

Experiment [17] is described as follows: A CellTox Green Cytotoxicity Assay to monitor cytotoxicity in HepG2 cells - 40 hour (AID 1224879). Also: nearly all actives have a fitted effect of over 40% in size. In short, it runs like this:
as §5

Experiment [18] is described as follows: qHTS assay to identify small molecule agonists of H2AX (AID 1224845; active = well fitted activation curve with a large enough effect in the signal ratio in the repeat runs, not every such curve was filed as active; the % refers to the signal ratio). In short, it runs like this: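 Phospho-H2AX Ser139 measured by HTRF (ex 320 nm; em 665 and 620 nm) after 24 hr antibody incubation. Compounds, 15 concentrations, 0.76% DMSO, were applied to CHO-K1 cells for 3hr at 37C before lysis.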
A short description of experiment [19]: A CellTox Green Cytotoxicity Assay to monitor cytotoxicity in HEK293 cells - 40 hour (AID 1224871). Also: nearly all actives have a fitted effect of over 45% in size. In short, it runs like this:
as §3

Experiment [20] is described as follows: qHTS RealTime-Glo MT Cell Viability Assay in HepG2 cells - 8 hour (AID 1224873). Also: nearly all actives have a fitted effect of over 55% in size. In short, it runs like this:
as §4
% is scaled to controls: 0 for no effect and ±100 for the full control effect.

Sequence of Thyrotropin receptor (Homo sapiens) (P16473 whole entry, looked up): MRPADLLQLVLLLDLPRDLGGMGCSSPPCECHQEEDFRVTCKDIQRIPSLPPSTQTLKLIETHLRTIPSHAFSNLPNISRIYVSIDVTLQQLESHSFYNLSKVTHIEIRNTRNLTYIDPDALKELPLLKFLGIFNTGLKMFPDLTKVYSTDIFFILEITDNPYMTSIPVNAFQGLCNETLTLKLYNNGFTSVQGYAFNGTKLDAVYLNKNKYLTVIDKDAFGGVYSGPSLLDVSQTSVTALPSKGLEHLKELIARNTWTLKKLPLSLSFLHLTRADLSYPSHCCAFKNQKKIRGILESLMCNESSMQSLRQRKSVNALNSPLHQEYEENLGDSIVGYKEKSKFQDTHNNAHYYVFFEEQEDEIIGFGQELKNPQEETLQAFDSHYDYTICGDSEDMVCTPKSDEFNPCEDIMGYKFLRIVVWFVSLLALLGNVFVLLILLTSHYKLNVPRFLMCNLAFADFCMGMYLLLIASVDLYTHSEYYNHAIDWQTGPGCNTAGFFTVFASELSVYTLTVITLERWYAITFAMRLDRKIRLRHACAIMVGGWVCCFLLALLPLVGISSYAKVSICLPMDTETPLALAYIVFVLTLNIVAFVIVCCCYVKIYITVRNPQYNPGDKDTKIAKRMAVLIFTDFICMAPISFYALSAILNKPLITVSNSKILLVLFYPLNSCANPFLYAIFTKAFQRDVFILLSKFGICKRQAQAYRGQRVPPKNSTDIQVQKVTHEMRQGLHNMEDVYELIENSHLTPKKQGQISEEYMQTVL

Regarding `Nc1ccc(Cl)c(Cl)c1`, the Potency entry in [1], in experiment [2], in experiment [4], in experiment [7], in [8] and in [9] was “inactive” throughout. Also, the Potency entry in experiment [10], in experiment [11], in [13], in [14], in experiment [15] and in experiment [16] was “inactive” throughout. The Potency entry in experiment [17] is “inactive”. In addition, the result in experiment [3] was inactive. Besides, in [5], the Potency is 21.7 µM (active). For the same compound, the activity change, positive = activation in experiment [6] (at 92.4 µM (top of the series)) is -24.9% and -36.3%. The max response in experiment [12] is 0.648%.

For the compound `Cc1cc(C)cc(C)c1`, the Potency result in [1], in [2], in experiment [18], in [7], in experiment [8] and in experiment [9] was “inactive” in each case. The Potency entry in experiment [10], in experiment [19], in [11], in experiment [20], in experiment [13] and in [14] was “inactive” throughout. The Potency result in [15], in experiment [16] and in experiment [17] was “inactive” in each case. The outcome in [3] was inactive.

With `CN(C)C(=O)Nc1ccc(Cl)cc1`, the Potency entry in experiment [1], in experiment [2], in experiment [18], in [4], in experiment [7] and in experiment [8] was “inactive” each time. Moreover, the Potency result in [9], in [10], in experiment [11], in experiment [20], in experiment [13] and in [14] was “inactive” each time. The Potency entry in [15], in [16] and in experiment [17] was “inactive” throughout. In experiment [3], the result was inactive.

Take `O=C1C=CC(=O)C=C1`: the Potency entry in experiment [1], in experiment [18], in experiment [7], in experiment [8], in [9] and in experiment [10] was “inactive” in each case. Further, the Potency result in experiment [11], in experiment [13], in [14], in experiment [15], in experiment [16] and in [17] was “inactive” throughout. The Potency in experiment [2] was 49.2 µM (active) and 49 µM (active).

On to `COc1ccc(C(CN(C)C)C2(O)CCCCC2)cc1` (stereo not drawn), for which the Potency entry in experiment [1], in experiment [2], in experiment [18], in [7], in experiment [8] and in [9] was “inactive” each time. Also, the Potency result in experiment [10], in [11], in experiment [13], in experiment [14], in [15] and in experiment [16] was “inactive” throughout. In experiment [17], the Potency entry was “inactive”. The call in experiment [3] was inactive.

As for `CCOP(=S)(OCC)O/N=C(\C#N)c1ccccc1`, the Potency entry in [1], in experiment [2], in experiment [18], in experiment [4], in experiment [5] and in experiment [7] was “inactive” each time. Moreover, the Potency entry in experiment [8], in experiment [9], in experiment [10], in [19], in experiment [11] and in experiment [20] was “inactive” in each case. Further, the Potency result in experiment [13], in experiment [14], in experiment [15], in [16] and in experiment [17] was “inactive” each time. Besides, the result in experiment [3] was inactive. For the same compound, the figures for the activity change, positive = activation in [6] (at 42.5 µM (top of the series)) and in experiment [6] (at 92.4 µM (top of the series)) were 3.78% and 4.34%, respectively.

On to `COP(=S)(OC)Oc1cc(Cl)c(Cl)cc1Cl`, for which the Potency result in experiment [1], in [2], in [18], in [4], in experiment [7] and in experiment [8] was “inactive” each time. Further, the Potency result in [9], in experiment [10], in experiment [19], in experiment [11], in experiment [13] and in experiment [14] was “inactive” in each case. The Potency entry in experiment [15], in experiment [16] and in experiment [17] was “inactive” each time. Also, in experiment [3], the outcome was inactive. In addition, the max response in experiment [12] is -10.5% and -1.54%.
